This passage reports fluorescence (KMESF) results from PubChem BioAssay AID1775 (NMMLSC, 2009).

In all, about 220,000 compounds went through this assay and about 820 (0.37%) were called active. Rule as the data show it: active = fluorescence above about 47; inactive = the rest. What follows is part of a selection rich in actives, with near analogues and random picks from the rest.

This test is described as follows: green autofluorescence of compounds with avidin beads – biophysical, 488/530 nm, flow cytometry, artefact control, profiling panel (AID 1775). The note with it: compound fluorescence 488/530 nm, at 10 µM, hits give high values.
Turning to `Cc1ccc(S(=O)(=O)N(C)CC(=O)NC2CCCC2)cc1`, the fluorescence (KMESF) was 10 (inactive).

On to `CCCn1c(SCC(=O)N2CCc3ccccc32)nnc1-c1ccncc1`, for which the fluorescence (KMESF) was 7 (inactive).

In the case of `CCn1ccnc1CN1CCCC(C(=O)c2ccc3c4c(cccc24)CC3)C1` (configuration not stated), the fluorescence (KMESF) is 8 (inactive).

Regarding `O=C(CCC1CCCN(Cc2ccc(O)c(Cl)c2)C1)NCc1ccccc1F` (configuration not stated), the fluorescence (KMESF) was 12 (inactive).

Turning to `COc1ccc(CCN2C(=O)CC(N3CCC(C(N)=O)CC3)C2=O)cc1OC` (configuration not stated), the fluorescence (KMESF) is 5 (inactive).

Consider `Cc1ccc(S(=O)(=O)CC(=O)Nc2c(C)n(C)n(-c3ccccc3)c2=O)cc1`, for which the fluorescence (KMESF) is 12 (inactive).

For `COc1ccc(CCNC(=O)CCCCn2c(=O)[nH]c3ccccc3c2=O)cc1OC`, the fluorescence (KMESF) was 39 (inactive).

Regarding `Cc1cccc(N2CC(C)Cn3c2nc2c3c(=O)n(CC(=O)OCc3ccccc3)c(=O)n2C)c1` (configuration not stated), the fluorescence (KMESF) was 5 (inactive).

As for `O=C(COc1ccc(Cl)cc1)NCCC1=CCCCC1`, the fluorescence (KMESF) is 51 (active).

Take `Fc1cccc(CSc2nnc3ccc(-c4ccncc4)nn23)c1`: the fluorescence (KMESF) was 6 (inactive).

For `CC(C)C(=O)Nc1c(O)c2ccccc2[nH]c1=O`, the fluorescence (KMESF) was 10 (inactive).

Consider `Cc1ccc(C(=O)Nc2nnc(-c3ccncc3)s2)o1`, for which the fluorescence (KMESF) is 9 (inactive).

With `COc1cc(N2CCCC2)c(OC)cc1/C=C(/C#N)c1cccc(Br)c1`, the fluorescence (KMESF) is 47 (active).

With `O=C(CCC(=O)N1CCCC1)Nc1ccc([N+](=O)[O-])cc1`, the fluorescence (KMESF) is 9 (inactive).

Regarding `Cc1c(CN2CCC(C)CC2)c(=O)n(-c2ccccc2)n1C`, the fluorescence (KMESF) was 9 (inactive).

For the compound `CN(c1ccccc1)c1ccc(/C=c2\s/c(=C(/C#N)C(=O)C(C)(C)C)n(Cc3ccco3)c2=O)cc1`, the fluorescence (KMESF) was 453 (active).

For the compound `Cc1ccc(S(=O)(=O)/N=C(/NC(=S)Nc2c(C)n(C)n(-c3ccccc3)c2=O)c2ccccc2)cc1`, the fluorescence (KMESF) is 53 (active).

For the compound `O=C(Cc1cccs1)Nc1cccc(-c2nc3ccccc3[nH]2)c1`, the fluorescence (KMESF) was 14 (inactive).

As for `Cc1cccc(N2CCN(Cc3c(C)n(C)n(-c4ccccc4)c3=O)CC2)c1C`, the fluorescence (KMESF) was 16 (inactive).

In the case of `CC(C)/C=N/NC(=O)c1cc(Br)ccc1O`, the fluorescence (KMESF) was 2 (inactive).

`Cc1cc(C)nc(NC(=O)/C=C/c2ccc(Cl)cc2)n1`: the fluorescence (KMESF) was 6 (inactive).

In the case of `Cc1cc(N2CCN(c3ccc(F)cc3)CC2)n2ncnc2n1`, the fluorescence (KMESF) is 9 (inactive).

On to `CS/C(=C\[N+](=O)[O-])Nc1ccc(C)cc1`, for which the fluorescence (KMESF) is 12 (inactive).

Regarding `CCc1cccc(C)c1N(C(=O)Cn1c(CO)nc2ccccc21)C(C)COC` (configuration not stated), the fluorescence (KMESF) is 5 (inactive).

In the case of `CCOc1ccc2sc(NS(=O)(=O)c3ccc(N)cc3)nc2c1`, the fluorescence (KMESF) was 4 (inactive).

On to `O=C(/C=C/c1ccc(Cl)c([N+](=O)[O-])c1)c1ccc(O)cc1`, for which the fluorescence (KMESF) is 6 (inactive).

On to `CC(C)=CC(=O)Nc1nnc(-c2ccc(F)cc2)s1`, for which the fluorescence (KMESF) is 71 (active).

`Cc1ccc(-c2noc(CCC(N)=O)n2)cc1`: the fluorescence (KMESF) was 19 (inactive).

Take `CC(C)(C)NC(=O)NCc1ccco1`: the fluorescence (KMESF) is 6 (inactive).

Turning to `COc1cccc(-c2ccc(SCC(=O)N3CCN(c4ccccc4)CC3)nn2)c1`, the fluorescence (KMESF) was 8 (inactive).

Take `CCOc1cnc(C(=O)NNC(=O)c2ccccc2Br)o1`: the fluorescence (KMESF) is 15 (inactive).

Regarding `Cc1ccc(CCCOC(=O)C[N+]2(C)CCCC2)cc1`, the fluorescence (KMESF) was 6 (inactive).

In the case of `CCNC(=O)CCc1nc(-c2ccc(C(C)(C)C)cc2)no1`, the fluorescence (KMESF) is 49 (active).

`O=C(/C(=N\O)n1cncn1)c1ccc(Br)cc1Br`: the fluorescence (KMESF) was 5 (inactive).

Consider `Cc1ccc(-c2cn(S(=O)(=O)c3cccc([N+](=O)[O-])c3)nc2N)cc1`, for which the fluorescence (KMESF) is 2 (inactive).

For `CS/C(=C\C(=O)c1ccco1)Nc1ccccc1Cl`, the fluorescence (KMESF) is 7 (inactive).

As to `Cc1ncoc1C(=O)N1CCCC(C(=O)c2ccc3c4c(cccc24)CC3)C1` (configuration not stated), the fluorescence (KMESF) is 10 (inactive).

For the compound `CSc1nc2nc(-c3cccc(C(F)(F)F)c3)ccn2n1`, the fluorescence (KMESF) is 28 (inactive).

Turning to `O=C1CS(=O)CN1c1ccc(Oc2ccccc2)cc1` (configuration not stated), the fluorescence (KMESF) was 9 (inactive).

For the compound `CCOc1ccc(S(=O)(=O)N/N=C(\C)c2ccc(Cl)c(Cl)c2Cl)cc1`, the fluorescence (KMESF) is 7 (inactive).

`CSc1ccccc1NC(=O)Cc1ccc(Br)cc1`: the fluorescence (KMESF) is 12 (inactive).

For `CNC(=S)NNC(=O)c1oc2nc(-c3ccccc3)cc(-c3ccco3)c2c1N`, the fluorescence (KMESF) is 7 (inactive).

For the compound `CN(C)c1ccc(/C=C/C(=O)c2ccc(O)cc2)cc1[N+](=O)[O-]`, the fluorescence (KMESF) was 6 (inactive).

With `COc1cc2c(cc1OC)C(c1ccncc1)CC(=O)N2` (configuration not stated), the fluorescence (KMESF) is 47 (active).

`CC(NC(=O)c1ccc(N2CCNCC2)c([N+](=O)[O-])c1)C12CC3CC(CC(C3)C1)C2` (configuration not stated): the fluorescence (KMESF) was 9 (inactive).

Consider `CCC(C)(C)n1nnnc1C(c1cccs1)N1CCN(Cc2ccccc2)CC1` (configuration not stated), for which the fluorescence (KMESF) is 5 (inactive).

As for `COc1ccc(C2CC(c3ccccc3)Nc3ncnn32)cc1` (configuration not stated), the fluorescence (KMESF) was 9 (inactive).

For the compound `O=C(CN1C(=O)NC2(CCCCCC2)C1=O)NC1CC1`, the fluorescence (KMESF) was 14 (inactive).

Consider `O=C(CSc1ccccc1)Nc1ccc(C(=O)Nc2cccc(O)c2)cc1`, for which the fluorescence (KMESF) was 15 (inactive).

For the compound `COc1ccc2c(c1)cc1n2CCN=C1NN`, the fluorescence (KMESF) is 7 (inactive).

As to `CC1Cc2ccccc2N1S(=O)(=O)c1ccc(Cl)nc1` (configuration not stated), the fluorescence (KMESF) was 4 (inactive).

As to `CC(CNC(=O)c1ccc(Br)o1)NC(=O)c1ccc(Br)o1` (configuration not stated), the fluorescence (KMESF) was 48 (active).

`O=C(CSc1ccccc1F)NC1CCS(=O)(=O)C1` (configuration not stated): the fluorescence (KMESF) was 9 (inactive).

As for `Cc1ccccc1N(C(=O)Cc1cccs1)C(C(=O)NC1CCCCC1)c1cn(C)nc1C` (configuration not stated), the fluorescence (KMESF) was 12 (inactive).

`Cc1ccc(C(=O)COC(=O)CCN2C(=O)C3C4CC(C(Br)C4Br)C3C2=O)cc1` (configuration not stated): the fluorescence (KMESF) is 14 (inactive).

On to `O=C(c1cccc(S(=O)(=O)Nc2ccccc2Cl)c1)N1CCN(C(=O)c2ccco2)CC1`, for which the fluorescence (KMESF) is 12 (inactive).

As for `O=C(Cc1c[nH]c2ccccc12)OCCOC(=O)Cc1c[nH]c2ccccc12`, the fluorescence (KMESF) was 21 (inactive).

`COc1ccccc1NC(=O)C[n+]1ccccc1`: the fluorescence (KMESF) is 10 (inactive).

In the case of `CC(C)CCNC(=O)C(C)N(C(=O)Cn1nnc(-c2ccc(F)cc2)n1)C1CCCC1` (configuration not stated), the fluorescence (KMESF) was 51 (active).

`O=C(Cc1c(F)cccc1Cl)N1CCN(C(=O)c2ccco2)CC1`: the fluorescence (KMESF) is 91 (active).

Consider `COc1ccccc1NC(=O)CCCc1c[nH]c2ccccc12`, for which the fluorescence (KMESF) is 257 (active).

As for `COc1ccc(-c2nnn(CC(=O)N(CCO)C(C(=O)NC3CCCC3)c3ccc(F)cc3)n2)cc1` (configuration not stated), the fluorescence (KMESF) was 12 (inactive).
